# High-throughput results deposited in PubChem BioAssay by National Center for Advancing Translational Sciences (NCATS).
# Luciferase inh: Firefly luciferase inhibition profiling of diverse chemical library using quantitative high-throughput screening | Luciferin 4-monooxygenase (Photinus pyralis), P08659 | purified P. pyralis luciferase, luminescence, biochemical | Potency, µM (series often up to 115 µM), hits mostly inhibitors | 76,000 tested, 2.5% active; further: nearly all actives have a fitted effect of over 65% in size
#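 FLuc 10nM, D-luciferin 10uM, ATP 10uM, Mg acetate 10mM, Tris acetate pH 7.5, Tween/BSA; cpd qHTS; enzyme added last; CCD luminescence.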
# HEK cytotox: Cytotoxic Profiling in HEK 293 Cell Line of Diverse Libraries Using Quantitative High-Throughput Screening. AID 1345083, 2018. HEK 293 viability, ATP luminescence (CellTiter-Glo), 48-72 h. Potency, µM (series often up to 115 µM), inactives show at the top dose activity change, negative = cytotoxicity, actives largely listed as inhibitors. 94,000 tested, 6.6% active; further: nearly all actives have a fitted effect of over 60% in size
#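 Cells seeded first (HEK 293, 250 cells/well), then compound added by pintool. Incubation ran 48 or 72 hr at 37 degree Celsius. CellTiter-Glo was added and luminescence imaged after 10 min at room temperature.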
# hNpr1 antagonist: Natriuretic polypeptide receptor (hNpr1) antagonism - Primary qHTS | Atrial natriuretic peptide receptor 1 (Homo sapiens), P16066 | Potency, µM (doses to about 46.3 µM), for inactives: top-dose activity change, negative = inhibition, hits mostly inhibitors | HEK293 hNpr1 GloSensor cGMP, ANP-stimulated luminescence | 76,000 tested, 1.6% active; calls by dose curve; further: nearly all actives have a fitted effect of over 60% in size
# Target sequence (P16066 whole entry, looked up): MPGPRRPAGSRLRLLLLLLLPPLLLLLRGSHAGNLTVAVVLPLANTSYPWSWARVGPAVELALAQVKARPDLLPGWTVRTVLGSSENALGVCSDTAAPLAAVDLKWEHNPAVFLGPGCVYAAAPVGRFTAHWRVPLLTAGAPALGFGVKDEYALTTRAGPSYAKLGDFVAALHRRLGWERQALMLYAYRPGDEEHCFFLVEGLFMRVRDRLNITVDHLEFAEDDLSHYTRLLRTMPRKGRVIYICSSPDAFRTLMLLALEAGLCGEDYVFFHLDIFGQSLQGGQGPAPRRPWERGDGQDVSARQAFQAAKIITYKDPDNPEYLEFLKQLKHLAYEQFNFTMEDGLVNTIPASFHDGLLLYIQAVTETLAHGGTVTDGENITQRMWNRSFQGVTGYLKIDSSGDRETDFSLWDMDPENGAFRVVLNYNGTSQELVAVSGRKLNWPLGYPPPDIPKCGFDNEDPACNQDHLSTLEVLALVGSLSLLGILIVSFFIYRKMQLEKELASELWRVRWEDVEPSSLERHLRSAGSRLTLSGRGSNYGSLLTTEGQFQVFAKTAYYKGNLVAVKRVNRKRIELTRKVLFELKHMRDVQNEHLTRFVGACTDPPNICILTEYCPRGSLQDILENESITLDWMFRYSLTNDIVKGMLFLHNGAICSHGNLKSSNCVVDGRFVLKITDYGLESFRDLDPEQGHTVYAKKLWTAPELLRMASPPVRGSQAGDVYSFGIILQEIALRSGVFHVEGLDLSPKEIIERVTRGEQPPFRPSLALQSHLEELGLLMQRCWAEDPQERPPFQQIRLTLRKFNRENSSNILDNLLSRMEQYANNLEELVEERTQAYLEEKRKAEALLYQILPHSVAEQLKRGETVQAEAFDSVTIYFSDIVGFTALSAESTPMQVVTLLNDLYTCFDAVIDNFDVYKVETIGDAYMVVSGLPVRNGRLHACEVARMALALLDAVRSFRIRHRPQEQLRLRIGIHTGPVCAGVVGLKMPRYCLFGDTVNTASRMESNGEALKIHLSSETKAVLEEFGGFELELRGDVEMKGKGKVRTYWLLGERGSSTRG
#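 Compound pre-incubated 30 min at room temperature on GloSensor-loaded HEK293 cells stably carrying hNpr1 and the pGS-40F cGMP biosensor. Stimulation uses hNppA at 0.1 nM final; luminescence is taken at baseline and 20 min post-agonist.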
# GPT2 inhibitor: Primary qHTS assay for inhibitors of Glutamate pyruvate transaminase 2 (GPT2). Alanine aminotransferase 2 (Homo sapiens), Q8TD30. Recombinant GPT2, coupled pyruvate oxidase/HRP Amplex Red fluorescence. Potency, µM (series often up to 57.7 µM), for inactives: top-dose activity change, negative = inhibition, hits mostly inhibitors. 100,000 tested, 0.25% active. AID 1671188, 2021; further: nearly all actives have a fitted effect of over 60% in size
#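 Fluorescence read-out: pyruvate from GPT2 turnover coupled to pyruvate oxidase, HRP and Amplex Red (0.2mM ThPP, 0.2U/mL PO and HRP, 50uM Amplex final). Substrates 250uM a-KG, 2mM L-alanine; enzyme 10ng/uL; 30 min RT.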
# NIH3T3 tox: Cytotoxic Profiling in NIH 3T3 Cell Line of Diverse Libraries Using Quantitative High-Throughput Screening; NIH 3T3 viability, CellTiter-Glo ATP luminescence, 48-72 h; Potency, µM (top dose mostly 96.7 µM), for inactives: at the highest dose activity change, negative = cytotoxicity, most hits filed as inhibitors; 94,000 tested, 4.3% active; further: nearly all actives have a fitted effect of over 55% in size
#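 Viability of NIH 3T3 cells after 48 or 72 hr compound treatment at 37 °C was assessed by CellTiter-Glo, with luminescence imaged following a 10 min room-temperature step.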
# * = called active by the depositor; i = inactive; ? = inconclusive; / = no result shown; [ ] = remark or other dose. In the library only some 10% were active in any assay of this set; here they are far more common. Unless noted, the call rests on the fitted dose curve; in most records, active means well fitted curve in the direction sought with a large enough effect; inconclusive means small, poorly fitted or top-dose-only effect, or another doubt; inactive means no such curve, though single readings can be large; an effect the other way counts as inactive or inconclusive. On the % scale 0 is the no-effect control and ±100 the full control effect; potency means the concentration at half of the fitted maximal effect.
SMILES,Luciferase inh,HEK cytotox,hNpr1 antagonist,GPT2 inhibitor,NIH3T3 tox
O=c1[nH]c(C2CCN([S+](=O)([O-])c3cccc(C(F)(F)F)c3)CC2)nn1-c1ccccn1,/,?,/,i,?
COc1cccc(-c2cnc3[nH]cc(CC(N)=O)c3c2)c1,89µM*,-19%[230 µM],-19%[70.6 µM],i,71µM*
COc1ccc(C(=O)Nc2cc(C3CCCC3)nn2C)cc1,/,100µM*,/,i,?
COc1cc(Cl)cc(CN2CCC3(CCCNC3)C2)c1OC (centres undefined),i,?,-16%,4%,?
COc1ccc(CN2CC[C@H](c3nc4ccc(C)cc4[nH]3)C2)cc1,i,79µM*,0%[70.6 µM],1%[88.5 µM],79µM*
O=C(CCC1CCCN(Cc2nc3c(s2)CCCC3)C1)Nc1ccccc1F (centres undefined),i,?,-9%,3%,?
Cc1noc(C)c1-c1cc2cc(CN(C)C)oc2c(Nc2cccc([S+](C)(=O)[O-])c2)n1,i,50µM*,3%[70.6 µM],-11%[88.5 µM],45µM*
O=C(CCc1ccc(-c2ccc(Cl)cc2)[nH]1)N[C@@H]1C[C@@H]2OCC[C@@H]21,i,79µM*,-19%,i,?
CCOC(=O)C(Cc1cccc(N2CCC(N(c3ccccc3)c3ccccc3)CC2)c1F)OC (centres undefined),/,?,/,/,-18%
CN1C[C@H](O)C[C@H]1c1nc(-c2ccc3c(c2)OCO3)no1,28µM*,-25%[230 µM],-14%[70.6 µM],-4%[88.5 µM],-21%[230 µM]
O=C(NC1CCCN(c2cc(-c3ccc(F)cc3)[nH]n2)C1)c1ccc(Br)o1 (centres undefined),?,32µM*,-21%,i,?
O=C(NCc1cccs1)C1CCCCN1Cc1ccc(-c2cccs2)cc1 (centres undefined),/,32µM*,/,-3%,28µM*
CCn1cc(C(=O)N2CCn3nc(C(=O)Nc4ccccc4)cc3C2)c(C)n1,i,?,-1%,-3%,-21%
O=[N+]([O-])c1cccc(-c2noc([C@@H]3C[C@@H](O)CN3CC3CCCCC3)n2)c1,i,63µM*,-12%[70.6 µM],-21%[88.5 µM],?
COc1ccccc1-c1cccc(C(=O)N2CCC[C@H]2C(=O)NCc2ccc(F)cc2)c1,/,?,/,i,?
CN1CCC(N[C@H]2C[C@@H](Cc3cc(-c4ccccc4)on3)C2(C)C)CC1,i,8.9µM*,-4%[70.6 µM],-18%[88.5 µM],8.9µM*
Cc1cccc(C)c1-c1cc(C(=O)NCCCc2ccccc2)c2cnn(C)c2n1,/,?,/,3%,?
O=C1CCC2(C(=O)NCc3ccc(F)cc3)CCCC=C2N1C1CCCC1 (centres undefined),/,?,/,4%,?
CCN1C(=O)COC[C@@H]1[C@H](O)c1ccc(NC(=O)c2ccc3c(c2)OCO3)cc1,?,-5%[172 µM],2%[70.6 µM],-4%[88.5 µM],-3%[138 µM]
Cc1nn(-c2ccccc2)c2c1C(C1CC1)N(C1CN(C(=O)c3ccc(C(F)(F)F)cc3)C1)C2=O (centres undefined),/,?,/,/,-28%
COc1cccc(-c2ccc(C(=O)N3CCC(C(=O)N4CCC(C#N)CC4)CC3)cc2)c1,/,?,/,-2%,?
CCN1c2cc(C(=O)Nc3cccc(OC)c3)ccc2C(=O)N2CCCCCC21 (centres undefined),i,32µM*,-7%,i,?
COC(=O)[C@@H]1Cc2ncn(Cc3ccc(OC)cc3)c2CN1C(=O)CC(C)(C)C,i,?,0%[70.6 µM],-18%[88.5 µM],-23%[174 µM]
O=C(NCc1cccc(Cl)c1)c1ccc2nc(-c3ccccn3)oc2c1,/,?,/,i,?
O[C@@H]1C[C@@H](c2nc(-c3ccccc3)no2)N(Cc2cccc(OC(F)(F)F)c2)C1,71µM*,?,-1%[70.6 µM],?,?
SMILES,Luciferase inh,HEK cytotox,hNpr1 antagonist,GPT2 inhibitor,NIH3T3 tox
COc1ccc(NC(=O)c2c(-c3cnn(C)c3NCc3ccccc3)noc2C)cc1,i,?,-6%[70.6 µM],i,11µM*
O=C(O)CCn1ncc2cc(OCC3CCN(c4ncccn4)CC3)ccc21,63µM*,-11%[172 µM],3%[70.6 µM],-13%[88.5 µM],50µM*
Cc1ccc(-c2cn3cc(C(=O)NCc4ccccc4)nc3s2)cc1,/,?,/,i,-29%
Cc1cc(C)cc(C(=O)NCc2nnc3c(-c4nc(C(C)C)no4)cccn23)c1,i,?,1%,i,-8%
O=c1n(-c2ccc(C(F)(F)F)cc2)nc2n1CCN(Cc1ccsc1)C2,/,50µM*,/,?,?
CC(C)(CC1Cc2ccccc2C1)NC(=O)C1CC2(CCNCC2)CN1 (centres undefined),i,25µM*,0%,-29%,32µM*
O=C(c1ccncc1)N1CCC(CCOc2ccc(F)cc2)C1 (centres undefined),i,?,-21%,-1%,?
COc1ccc(-c2cc3c(=O)n(CCNC(=O)c4cc(F)cc(F)c4)ccn3n2)cc1,2µM*,?,-19%,-11%,?
Cc1cc(F)ccc1-c1[nH]nc2ncc(-c3ccccc3)nc12,i,?,-14%[70.6 µM],i,?
CC(C)CCNC(=O)c1ccc(-c2ccc(N3CCSCC3)nc2)cc1,?,-28%,-7%,i,i
Cc1ccc(CN2CCOC[C@H]2c2ncc(C(C)(C)C)[nH]2)cc1,i,112µM*,-15%[70.6 µM],-7%[88.5 µM],100µM*
COc1ccc(CN2C[C@H](O)C[C@H]2c2nc(Cc3ccccc3)no2)cc1,?,?,-1%[70.6 µM],i,-12%[174 µM]
O=C(NCc1ccc2c(c1)OCO2)c1ccc(-c2ccc(N3CCSCC3)nc2)cc1,?,?,-8%,i,?
CC1=C[C@@H](CNC(=O)Nc2ccc(F)cc2)[C@H](C(C)C)C[C@H]1Cc1nc2c(C)cccc2[nH]1,?,?,-23%,1%,40µM*
Oc1ccc(-c2cc3c(cn2)CN(Cc2ccccc2)CCN3)cc1F,25µM*,?,-2%[70.6 µM],0%[88.5 µM],?
O=C1NC(=NC2CCCC2)C2(CCCN(CC3CCCCC3)C2)N1c1cc(F)cc(F)c1 (centres undefined),/,35µM*,/,?,28µM*
COc1ccc(-c2cc3c(=O)n(CCNC(=O)Cc4ccc(C)cc4)ccn3n2)cc1,?,?,?,3%,-27%
Cc1cc(C)n(CCC(=O)NCC2CCN(c3cc(-c4ccc(Cl)cc4)[nH]n3)CC2)n1,i,35µM*,-20%,?,32µM*
CN1CCc2c([nH]c3ccccc23)C12CCN(C(=O)c1cc(CN3CCOCC3)on1)CC2,i,?,-2%,-1%,-18%
